In PubChem BioAssay AID2073 (Sanford-Burnham Center for Chemical Genomics, 2009):
In all, about 290,000 compounds went through this assay and about 570 (0.2%) were called active. About 1% were inconclusive and are not listed. Rule as the data show it: active = inhibition mostly above about 51% (no sharp cut-off); inconclusive = no clear call, values can overlap the other calls; inactive = mostly below about 53%. Only a selection was taken, and actives are over-represented in it overall.

Target: Voltage-dependent N-type calcium channel subunit alpha-1B (Homo sapiens) (UniProt Q00975)
Sequence (Q00975 whole entry, looked up): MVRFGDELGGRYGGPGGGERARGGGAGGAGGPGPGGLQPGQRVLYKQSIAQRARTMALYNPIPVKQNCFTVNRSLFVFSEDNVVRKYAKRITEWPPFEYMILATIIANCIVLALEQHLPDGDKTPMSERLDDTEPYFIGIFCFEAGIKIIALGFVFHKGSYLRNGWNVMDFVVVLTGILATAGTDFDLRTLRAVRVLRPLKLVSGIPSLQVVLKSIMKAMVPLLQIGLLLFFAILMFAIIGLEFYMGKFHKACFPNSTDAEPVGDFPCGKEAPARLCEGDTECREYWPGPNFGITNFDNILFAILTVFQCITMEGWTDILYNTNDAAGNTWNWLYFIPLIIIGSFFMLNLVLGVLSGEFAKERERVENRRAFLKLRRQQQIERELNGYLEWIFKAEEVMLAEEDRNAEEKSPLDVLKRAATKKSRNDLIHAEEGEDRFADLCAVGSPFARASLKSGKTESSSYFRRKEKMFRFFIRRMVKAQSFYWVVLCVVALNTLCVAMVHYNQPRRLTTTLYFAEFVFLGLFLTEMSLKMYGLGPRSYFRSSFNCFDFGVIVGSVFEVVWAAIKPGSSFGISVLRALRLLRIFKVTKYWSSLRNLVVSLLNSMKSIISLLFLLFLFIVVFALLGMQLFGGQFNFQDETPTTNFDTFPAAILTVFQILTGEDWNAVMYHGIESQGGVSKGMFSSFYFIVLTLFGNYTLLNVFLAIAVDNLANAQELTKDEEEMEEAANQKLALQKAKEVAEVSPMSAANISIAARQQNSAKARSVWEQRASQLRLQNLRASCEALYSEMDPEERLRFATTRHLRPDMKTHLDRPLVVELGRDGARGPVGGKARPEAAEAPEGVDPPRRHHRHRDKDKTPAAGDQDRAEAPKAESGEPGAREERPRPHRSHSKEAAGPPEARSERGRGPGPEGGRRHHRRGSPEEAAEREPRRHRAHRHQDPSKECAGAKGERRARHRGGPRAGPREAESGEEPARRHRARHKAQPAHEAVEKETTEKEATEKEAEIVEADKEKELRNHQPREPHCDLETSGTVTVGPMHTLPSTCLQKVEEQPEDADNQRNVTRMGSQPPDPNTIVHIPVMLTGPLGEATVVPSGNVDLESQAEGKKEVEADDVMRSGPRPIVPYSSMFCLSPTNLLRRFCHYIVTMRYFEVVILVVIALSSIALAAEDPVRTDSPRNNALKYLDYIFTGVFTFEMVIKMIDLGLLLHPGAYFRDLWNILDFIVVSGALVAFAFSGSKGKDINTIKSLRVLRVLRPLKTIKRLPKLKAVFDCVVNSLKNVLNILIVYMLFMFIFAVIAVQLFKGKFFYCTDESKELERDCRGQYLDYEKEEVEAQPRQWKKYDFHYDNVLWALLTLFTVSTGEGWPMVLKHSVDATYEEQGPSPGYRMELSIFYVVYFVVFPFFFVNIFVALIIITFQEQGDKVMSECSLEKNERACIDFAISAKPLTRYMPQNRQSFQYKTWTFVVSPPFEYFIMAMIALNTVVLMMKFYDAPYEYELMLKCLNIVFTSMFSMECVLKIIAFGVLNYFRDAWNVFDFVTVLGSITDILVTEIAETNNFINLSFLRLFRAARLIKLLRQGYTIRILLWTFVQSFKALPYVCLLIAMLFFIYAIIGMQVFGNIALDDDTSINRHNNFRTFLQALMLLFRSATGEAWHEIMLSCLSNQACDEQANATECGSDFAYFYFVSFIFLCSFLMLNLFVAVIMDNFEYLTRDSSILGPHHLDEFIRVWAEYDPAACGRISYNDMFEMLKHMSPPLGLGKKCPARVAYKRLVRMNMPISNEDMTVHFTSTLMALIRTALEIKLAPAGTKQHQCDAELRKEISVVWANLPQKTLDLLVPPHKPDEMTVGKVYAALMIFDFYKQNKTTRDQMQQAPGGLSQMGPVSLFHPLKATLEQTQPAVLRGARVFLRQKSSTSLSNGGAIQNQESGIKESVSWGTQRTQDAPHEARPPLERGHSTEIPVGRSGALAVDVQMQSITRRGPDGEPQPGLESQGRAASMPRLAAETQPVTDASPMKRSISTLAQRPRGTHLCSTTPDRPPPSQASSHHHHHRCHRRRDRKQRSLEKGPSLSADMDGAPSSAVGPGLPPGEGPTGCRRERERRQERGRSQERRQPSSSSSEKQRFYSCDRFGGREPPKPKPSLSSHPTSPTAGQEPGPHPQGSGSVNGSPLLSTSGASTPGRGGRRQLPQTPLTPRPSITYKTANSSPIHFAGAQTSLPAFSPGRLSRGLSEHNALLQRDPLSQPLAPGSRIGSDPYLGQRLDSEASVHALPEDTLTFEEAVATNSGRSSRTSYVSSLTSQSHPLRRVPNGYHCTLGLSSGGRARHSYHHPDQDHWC
Assay: disruptors of CaV2.2 binding to Mint1 – biochemical, HTRF (AID 2073)
Conditions: HTRF protein-protein interaction, Mint1-CaV2.2, at 20 µM, stronger effect = higher value

Row | SMILES | inhibition | inhibition (measured here: average of repeat tests) [%]
1 | O=C(O)C1Nc2c(C(F)(F)F)ccc(Cl)c2C2C=CCC12 (centres undefined) | 7.3% (inactive) | 
2 | O=C(NNc1nc(-c2ccccc2)cs1)c1ccc(F)cc1 | 60% (inactive) | -6.1
3 | COC(=O)c1cc(O)c(O)c(O)c1 | -68.3% (inactive) | 
4 | CCOC(=O)CSc1nnc(-c2cccnc2)n1C | 0.8% (inactive) | 
5 | Cc1cc(Cl)cc(Cl)c1OCC(=O)NCc1ccco1 | -1.4% (inactive) | 
6 | CCCCCCc1ccc(N2C[C@H](CCCCC)[C@@H](CC(=O)NCc3ccc(OC)cc3)C2=O)cc1 | 10.1% (inactive) | 
7 | CSc1nc(N(CCO)CCO)c2sc3nc(-c4ccco4)c4c(c3c2n1)CCC4 | 72.4% (active) | 
8 | CCc1cc(C(=O)N2CCCC(C(=O)c3ccc(C(F)(F)F)cc3)C2)n(C)n1 (centres undefined) | 5.5% (inactive) | 
9 | Cc1nc2ccc(S(=O)(=O)NCC(=O)NCc3ccc4c(c3)OCO4)cc2s1 | 15.2% (inactive) | 
10 | Fc1ccc(Nc2nc3ccccc3s2)cc1 | 3.5% (inactive) | 
11 | Cc1ccc(NC(=O)CN(C)c2ccc(S(=O)(=O)N3CCCC3)cn2)cc1 | -2.9% (inactive) | 
12 | CCn1c(SCc2ccc(C)cc2)nnc1-c1cnccn1 | 1.9% (inactive) | 
13 | CC(c1nnc(SCC(=O)Nc2cccnc2Cl)n1Cc1ccccc1)N(C)C (centres undefined) | 1% (inactive) | 
14 | CCc1ccc(Nc2n[n+](-c3ccccc3)c(-c3ccc(OC)c(Br)c3)s2)cc1 | 19.2% (inactive) | 
15 | Cc1cc(C)c(NC(=O)CSc2nc3ccc(N4C(=O)c5ccccc5C4=O)cc3s2)c(C)c1 | 55.2% (active) | 
16 | Cc1ccc(/C=C/C(=O)Nc2ccc(O)c3c(=O)cc(-c4ccccc4Cl)oc23)cc1 | 13% (inactive) | 
17 | O=C(OC1CCCCC1)c1ccc2c(c1)C1C=CCC1C(C(=O)O)N2 (centres undefined) | 74.8% (active) | 
18 | O=C(Nc1nc(-c2cccnc2)cs1)c1ccc([N+](=O)[O-])cc1 | 19% (inactive) | 
19 | Cc1ccc(NC(=S)Nc2cccc3cnccc23)cc1 | 21.8% (inactive) | 
20 | CCOC(=O)N1CCN(c2ccccc2OC)CC1 | -13.4% (inactive) | 
21 | COC(=O)C1C(=O)NC(SC)=C(C#N)C1c1ccccc1 (centres undefined) | -20.5% (inactive) | 

Row | SMILES | inhibition | inhibition (measured here: average of repeat tests) [%]
22 | Oc1ccccc1Cn1nnc2ccccc21 | 7.1% (inactive) | 
23 | O=C(Nc1cccc(S(=O)(=O)N2CCCCC2)c1)c1c2c(nc3ccccc13)CCN(Cc1ccccc1)C2 | 40.8% (inactive) | 
24 | O=[N+]([O-])c1ccc(Nc2nc(NCCO)nc(N3CCCC3)n2)cc1 | 5.1% (inactive) | 
25 | CCCCNC(=O)[C@H](CSCc1ccccc1)N1Cc2ccccc2C1=O | 0.1% (inactive) | 
26 | CN(C)S(=O)(=O)c1cccc(NC(=S)Nc2cccc3cnccc23)c1 | 51.6% (active) | 
27 | COc1cc(C2CC(=O)N3CN(Cc4ccco4)CSC3=C2C#N)ccc1OCc1ccccc1 (centres undefined) | 84.8% (active) | 
28 | Cc1ccc(NC(=O)Nc2nnc(-c3ccncc3)s2)cc1C | 76.4% (active) | 
29 | O=C(Nc1cccc(S(=O)(=O)NC2=NCCCCC2)c1)c1cc(-c2ccco2)nc2ccccc12 | 40.5% (inactive) | 
30 | COc1ccccc1N=Cc1c(C)c(C#N)c2[nH]c3ccccc3n2c1=O | 71.7% (active) | 
31 | N=C1C(c2nc3ccccc3s2)=C(O)CN1NC(=O)c1c[nH]c2ccccc12 | 53.4% (active) | 
32 | CSc1nc(-c2ccc(C)cc2)[nH]c1S(=O)(=O)c1ccccc1 | -18.4% (inactive) | 
33 | O=C(Nc1ccc2oc(-c3ccccc3F)nc2c1)c1ncn[nH]1 | 2.6% (inactive) | 
34 | O=Cc1cccn1-c1cccnc1 | 8.9% (inactive) | 
35 | CCn1c(=O)c(=O)[nH]c2cc(C(=O)Nc3ccc(S(=O)(=O)N4CCCC4)cc3)ccc21 | 19.2% (inactive) | 
36 | COC(=O)c1sccc1NC(=O)c1ccc(C(C)C)cc1 | 1% (inactive) | 
37 | O=S(=O)(Nc1cc(Sc2cccc3cccnc23)c(O)c2ccccc12)c1ccccc1 | 69.2% (active) | 
38 | Cc1cccc2sc(NC(=O)c3cccc(S(=O)(=O)N4CCc5ccccc54)c3)nc12 | 68.3% (active) | 
39 | Cc1ccc(C)c(SCC(=O)NC(=O)Nc2ccc3c(c2)OCCO3)c1 | 1.2% (inactive) | 
40 | O=C1/C(=C/c2ccco2)CCc2ccccc21 | 15.3% (inactive) | 
41 | CC(C)c1ccc(/C=C2\SC(N3CCOCC3)=NC2=O)cc1 | -2.3% (inactive) | 
42 | COc1ccccc1-c1cc(C(=O)Nc2cc(C)n(Cc3ccc(Cl)cc3)n2)no1 | 7.9% (inactive) | 

Row | SMILES | inhibition | inhibition (measured here: average of repeat tests) [%]
43 | CCCN1C(=O)c2cccc3c(N4CCCCC4)ccc(c23)C1=O | 11.8% (inactive) | 
44 | FC(F)(F)c1ccccc1Nc1nccs1 | -8.5% (inactive) | 
45 | O=c1cc(/N=C/c2coc3cc(Br)ccc3c2=O)[nH]c(=S)[nH]1 | 14.4% (inactive) | 
46 | CCOC(=O)C1=C(O)c2ccccc2C(=O)/C1=C\c1ccc(C)cc1 | 49.4% (inactive) | 
47 | CC(=O)Nc1ccc(S(=O)(=O)N2CCN(S(=O)(=O)N3CCOCC3)CC2)cc1 | -2.3% (inactive) | 
48 | Cc1ccc(C)c(N(C(=O)c2csnn2)C(C(=O)NC2CCCCC2)c2ccccn2)c1 (centres undefined) | 1.3% (inactive) | 
49 | CCc1ccc2nc(N(CCCN(C)C)C(=O)c3ccc(S(=O)(=O)N4CCCC4)cc3)sc2c1 | -0.7% (inactive) | 
50 | O=C(COC(=O)c1ccc(S(=O)(=O)Nc2ccccc2)cc1)NCc1ccco1 | -1.1% (inactive) | 
51 | Cc1cc(-c2cc(C(=O)O)c3ccccc3n2)c(C)s1 | 9.2% (inactive) | 
52 | O=[N+]([O-])c1ccc(N/N=C/c2sc(N3CCOCC3)nc2-c2ccccc2)c(S(=O)(=O)Nc2ccccc2Cl)c1 | 30.5% (inactive) | 
53 | CCCCCCC(=O)N(O)C1CC(=O)N(c2ccccc2)C1=O (centres undefined) | 65.6% (active) | 
54 | Cc1cc(C(=O)COc2cccnc2[N+](=O)[O-])c(C)n1Cc1cccs1 | 34% (inactive) | 
55 | Cc1ccc(-c2nc(CN(C)C3CCOC3)c(C)o2)s1 (centres undefined) | 7.1% (inactive) | 
56 | COc1cc(C(=O)NCCC(=O)NCCCN2CCCCC2)cc(OC)c1OC | -4% (inactive) | 
57 | COc1ccc(-c2cc(C(F)(F)F)c(C#N)c(SCC(=O)O)n2)cc1 | 22% (inactive) | 
58 | N#Cc1c(N)n(Cc2ccccc2)c(=O)c2cc([N+](=O)[O-])ccc12 | 2% (inactive) | 
59 | O=C(O)c1cccnc1-c1ncccc1C(=O)O | -7.6% (inactive) | 
60 | CCCCN(C)C(=O)c1c[nH]c2ccc(S(=O)(=O)N3CCOCC3)cc2c1=O | 24.6% (inactive) | 
61 | Nc1cccc2c(=O)c3ccccc3[nH]c12 | 41.4% (inactive) | 
62 | COc1ccc(NC(=O)CCC(=O)N(Cc2ccc(OC)c(OC)c2)c2nccs2)cc1 | 6% (inactive) | 
63 | O=C(NCc1ccccc1)c1sc(=S)n2c1[nH]c(=O)c1ccccc12 | -8.6% (inactive) | 
